Screening data as filed in PubChem.
This is a sample that favours compounds with a hit; in the whole collection about 3.9% have one here.
ALR inh = inhibitors of human sulfhydryl oxidase ALR | inhibition, % (concentration not given with the values) | 3.8% of 290,000 active | purified ALR, DTT oxidation, H2O2 HRP-luminol luminescence | AID 485317;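 active = mean replicate inhibition above about 79%, with every replicate also reaching it, limit read from the data; inconclusive = only one of the two criteria met; inactive = mean below limit and not every replicate reaching it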
Target sequence (P55789 whole entry, looked up): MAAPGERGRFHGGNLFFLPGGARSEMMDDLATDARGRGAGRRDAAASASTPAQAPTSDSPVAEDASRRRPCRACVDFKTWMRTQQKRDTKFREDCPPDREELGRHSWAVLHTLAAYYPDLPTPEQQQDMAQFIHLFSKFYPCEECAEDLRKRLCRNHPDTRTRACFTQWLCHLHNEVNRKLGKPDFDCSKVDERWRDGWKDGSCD
Cardio protect = myocardial damage modulation in H9c2 cells; 0.63% of 360,000 active; H9c2 cardiomyocytes, H2O2 injury protection, ATPLite, 2 h; AID 588492; protection from H2O2 cell death, % at 20 µM;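 active = compounds giving at least 50% protection of heart cells from peroxide-induced death in the single-dose screen, raw or plate-pattern-corrected value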
SUMO HTRF inh = SUMOylation inhibition. inhibition, % at 35 µM. P63279. HTRF SUMOylation assay, SAE1/SAE2 + UBC9, in vitro. AID 2006. 0.36% of 290,000 active; in the data active = inhibition above about 50%, passing the limit was not always enough; inconclusive = no clear call, values can overlap the other calls
Target sequence (P63279 whole entry, looked up): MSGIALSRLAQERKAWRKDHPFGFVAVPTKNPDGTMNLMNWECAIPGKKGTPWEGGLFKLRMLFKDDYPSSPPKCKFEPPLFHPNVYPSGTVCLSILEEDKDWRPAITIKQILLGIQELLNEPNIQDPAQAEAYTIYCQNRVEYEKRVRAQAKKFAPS
NTR1 agonist = NTR1 (human) agonism. NTR1-U2OS beta-arrestin-GFP spot imaging, agonist mode. activation, % at 20 µM. 0.17% of 330,000 active. AID 493036;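 active = activation at or above 40% of the spot to cytoplasm intensity ratio, with at least 20 cells analyzed; inconclusive = wells under 20 cells, flagged as cytotoxic or low count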
Hits are given with their value; 0 = inactive; ? = inconclusive; - = no result shown.

SMILES	ALR inh	Cardio protect	SUMO HTRF inh	NTR1 agonist
Cn1c(CO)nc2cc(N)ccc21	80	0	0	0
O=C(/C=C/c1ccc(F)cc1)N1CCc2ccccc2C1	-	0	-	0
Nc1c(C(=O)NC2CCCC2)c2nc3ccccc3nc2n1N	0	62	0	0
O=C(c1ccco1)N1CCN(C(c2coc3ccc(Cl)cc3c2=O)c2nnnn2C2CCCC2)CC1 (stereo not given)	0	0	-	0
COc1cc(/C=C(\CC(=O)O)c2nc3ccccc3s2)cc(OC)c1O	99.5	0	0	0
CCc1ccc(C(=O)/C=C/Nc2ccc(S(=O)(=O)Nc3onc(C)c3C)cc2)cc1	97.3	0	0	0
O=S(=O)(Nc1ccc(N2CCCCC2)cc1)c1ccc(F)c(F)c1	98.7	0	0	0
O=C(Cc1csc(N2CCOCC2)n1)N/N=C/c1ccc(O)c(O)c1O	-	0	93	-
CCOC(=O)Cn1nc(C(F)F)c(Br)c1C	0	0	0	0
CC(C)n1c(-c2ccc(C(C)(C)C)cc2)n[nH]c1=S	82	0	0	0
Cc1cc(/N=C/C=C2\N(C)c3ccccc3C2(C)C)n(CCC#N)n1	98.9	0	0	0
O=C(CCc1nc2ccccc2c(=O)[nH]1)NNC(=O)c1cccc(Cl)c1	0	69.7	-	0
O=S(=O)(Nc1ccccc1O)c1ccc(Cl)nc1	99	0	0	0
COc1ccc(CCC(=O)NNC(=O)Nc2cccc(Cl)c2)cc1	0	0	0	0
CC(C)COn1c(=S)[nH]c2ccccc2c1=O	96.8	0	0	0
CCCCNC(=O)CSc1nc(Cc2ccccc2)nc2ccccc12	?	0	0	0
CC(=O)Oc1ccc2c(=O)c(N3C(=O)c4ccccc4C3=O)c(C)oc2c1C	0	0	0	0
C=CCn1c(=O)c2ccccc2n2c(SCc3csc(-c4ccccc4)n3)nnc12	99	0	0	0
COc1ccc(N/N=C(/C#N)S(=O)(=O)c2nsc(C)c2C#N)cc1	98	0	0	0
COc1ccccc1Oc1c(C)oc2c(CN3CCN(C)CC3)c(O)ccc2c1=O	0	-	52.0	0
O=C(CCN1CCOCC1)N1CCCC(Nc2cccc(F)c2)C1 (stereo not given)	0	0	0	0
COc1ccccc1S(=O)(=O)Cc1ccc(C(=O)NC2CCCCCC2)o1	0	0	0	0
CCCc1nc2c(=O)n(C)c(=O)[nH]c2n1C	0	0	0	0
CC(C)CC(O)(CC(C)C)C(=O)NNc1ccccc1	99	0	0	0
Nc1ccc(C(=O)N/N=C/c2sc(N3CCOCC3)nc2-c2ccccc2)cc1	?	0	0	0
SMILES	ALR inh	Cardio protect	SUMO HTRF inh	NTR1 agonist
Cc1cc(-c2n[nH]c(=S)n2Cc2ccco2)nn1C	0	0	0	0
O=C(NCC1CCCO1)c1onc(CSc2ccccc2)c1C(=O)O (stereo not given)	0	0	0	0
COc1cc(CNc2ccc(N3CCCC3)cc2)ccc1OCc1ccccc1	-	0	0	-
CC(/C=N/n1c(-c2ccco2)n[nH]c1=S)=C\c1ccco1	0	0	64	0
Cc1cc(C(=O)CSc2nn3c(=O)c(C(C)(C)C)nnc3s2)c(C)n1C	92	0	0	0
Cc1cc(NC(=O)c2ccccc2)n(C)n1	0	0	0	0
COc1cccc(N/C=C/c2onc(C)c2[N+](=O)[O-])c1	-	0	0	0
COc1cc(/C=N/Nc2ccc(Cl)nn2)cc(OC)c1O	94.5	0	0	0
O=C(CSc1nc2sc3c(c2c(=O)n1-c1ccccc1)CCCC3)N/N=C/c1ccc(C(=O)O)cc1	0	0	0	0
O=C(COc1ccc(F)cc1Cl)Nc1nc(-c2ccccn2)cs1	0	61	-	0
Cc1cc(C(=O)N2CCCC(Nc3ccc(C(C)C)cc3)C2)nn1C (stereo not given)	98.6	0	0	0
Cc1nn(-c2ccccc2)c(N2CCCC2)c1/C=N/NC(=O)c1cc(-c2ccccn2)nc2ccccc12	-	57	0	0
CC(O)Cc1cn(CC(=O)N2CCNCC2)nn1 (stereo not given)	-	0	0	0
COc1cc(OC)c2c(c1)OC(c1ccc(OC)c(OC)c1)C(O)C2=O (stereo not given)	-	0	0	0
Cc1ccnc(NS(=O)(=O)c2ccc(NC(=O)c3ccc(S(=O)(=O)N4CCCC4)cc3)cc2)n1	0	0	0	0
CC(Oc1cccc(Cl)c1)C(=O)N(C)CC(=O)Nc1ccc(N2CCOCC2)cc1 (stereo not given)	93	0	-	0
COc1ccccc1N(CC(=O)Nc1ccc(Cc2ccncc2)cc1)S(=O)(=O)c1ccccc1	0	0	0	0
CCN(CC)CCOC(=O)c1ccc(N/C=C(/C#N)c2nc(-c3cc4ccccc4oc3=O)cs2)cc1	0	0	55	0
Cc1cc(NC(=O)CN2CCN(S(=O)(=O)c3ccc4ccccc4c3)CC2)no1	0	0	0	0
Cc1ccc(Nc2nc(Cl)nc(N(C)C#N)n2)cc1	97.1	0	0	0
